Source: PubChem BioAssay (National Center for Advancing Translational Sciences (NCATS))
The sample as a whole holds a higher share of hits than the screen did.
Pf Dd2 growth: Plasmodium falciparum Dd2 growth inhibition; Potency, µM (highest dose often 28.9 µM), for inactives: top-dose activity, negative = inhibition, hits mostly inhibitors; AID 1347417; actives 4.3% (n = 120,000); P. falciparum Dd2 growth, SYBR Green, 72 h; active means well fitted inhibition curve with a large enough effect;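 further: plate controls were DMSO vehicle for no effect and reference drug for full effect; nearly all actives have a fitted effect of over 65% in size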
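Infected erythrocytes (Dd2, 0.3% parasitemia, 2.5% hematocrit final) are added to compound in RPMI-1640/Albumax II medium, grown 72 h at 37C in low oxygen, then lysed with saponin/Triton-X containing SYBR Green and read by fluorescence.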
Active calls of the source: *; i = inactive; [ ] = dose if it differs, or a comment. Potency means the concentration at half of the fitted maximal effect.

SMILES	Pf Dd2 growth
COc1ccc(C(=O)N2CCC(n3cc(-c4nc(C)no4)nn3)CC2)cc1F	i
COCCN1C(=O)c2ccccc2C(C(=O)Nc2nnc(C3CC3)s2)C12CCCCC2 (configuration not stated)	7.9µM*
COC(=O)c1ccc2nc(C[C@@H]3C[C@@H](C(C)C)[C@H](CNC(=O)c4cccnc4)C=C3C)[nH]c2c1	7.9µM*
CN(C)C[C@@H]1CN(C)C[C@H]1NC(=O)c1ccccc1OC(F)(F)F	-7%
Cc1cc(Cl)ccc1NC(=O)N1CCC(n2cnnc2C2CC2)C1 (configuration not stated)	-39%
COc1ccc(CN2C[C@H]3CN(Cc4ccc5c(c4)OCCO5)CCN3C2=O)cc1	11µM*
Cc1nc(CN2Cc3nc(-c4cnn(Cc5ccccc5)c4)ccc3OCC2=O)cs1	10µM*
CC(C)NC(=O)C[C@@H]1c2nc(NC(=O)N3CCOCC3)sc2C[C@@H]2[C@](C)(CO)[C@H](O)CC[C@]21C	-16%
Cc1ccccc1-c1nn(-c2ccc(F)cc2F)cc1CN1CCCC1CCO (configuration not stated)	7.9µM*
COC(=O)c1cc(CN2CCCC3(CCNC3)C2)ccc1O (configuration not stated)	-17%
COc1cccc(-c2cc(C3CCN(C(=O)Nc4ccccc4OC)CC3)[nH]n2)c1	-19%
COc1cccc(C(=O)Nc2nc3nc(-c4ccccc4)cc(=O)n3[nH]2)c1	21%
CCOCc1nc(C2CCCN(C(=O)c3ccc(C)c(F)c3)C2)no1 (configuration not stated)	120%
CN1C[C@@H](NC(=O)c2ccc(F)cc2)C[C@H]1c1nc(-c2cncnc2)no1	i
COc1ccc(-c2ccc3nnc(CNC(=O)c4ccccc4Cl)n3n2)cc1	i
CC(C)(Oc1nn(CCN2CCOCC2)c2ccccc12)C(=O)NCc1ccccc1	11µM*
OCC1(CN2CCCC2)CCN(C/C=C/c2ccccc2)CC1	7.1µM*
CCc1ccc2nc(N3CCN(C(=O)c4ccco4)CC3)sc2c1	i
Cc1ccccc1NC(=O)Cn1c(=O)n(Cc2ccccc2)c(=O)c2c(C)c(C)sc21	18%
N#Cc1ccccc1S(=O)(=O)N[C@H]1CO[C@H]2[C@@H]1OC[C@@H]2n1nnnc1Oc1ccccc1	-10%
CC(=O)Nc1ccc(CNC[C@H]2Cn3c(-c4ccc(F)cc4)cnc3CO2)cc1	-41%[44.1 µM]
CNC(=O)[C@H]1C[C@H](Oc2ccccc2)CN1C(=O)Cn1ccnc1	0%
Cc1ccc(C(=O)N(C)Cc2cccn2C)cc1	i
COc1cc(=O)n2c(c1C(=O)Nc1cccc(C)c1C)CCCC2	27%
Cn1ccc2c(C(=O)NCC3CCC(=O)N3)nc(-c3ccccc3O)cc21 (configuration not stated)	i
SMILES	Pf Dd2 growth
COc1ccc(-c2cnc3n[nH]c(-c4ccccc4)c3n2)cc1	8%[44.1 µM]
COc1ccc(C[C@H](NC(=O)C2=C[C@@H](NC(=O)Nc3ccccc3Br)[C@@H](O)[C@H](O)C2)C(N)=O)cc1	3%
COc1cccc(CN2Cc3cc(NC(=O)c4ccc([N+](=O)[O-])cc4)ccc3OCC2=O)c1OC	-6%
Cc1ccc(Cn2nnc3c(=O)[nH]c(C4CCN(C(=O)Cc5ccccc5F)CC4)nc32)cc1	-27%
CCOC(=O)c1cc(-c2ccc(C)cc2)n(CCC(=O)Nc2ccc(C(C)C)cc2)c1C	8.9µM*
Cc1ccc(N2CCC(NC(=O)Cc3cccs3)C2=O)cc1C (configuration not stated)	-13%
Cc1n[nH]c(C)c1C(N)C(=O)NCc1cc(C(F)(F)F)ccc1F (configuration not stated)	-14%
COC1CCN(CC2CCCCCN2C(=O)c2ccoc2)CC1 (configuration not stated)	0%
CN1CCC(NC(=O)Cc2c[nH]c3ncc(-c4ccccc4)cc23)CC1	32%[44.1 µM]
O=C1NCCCCCN(C(=O)c2ccncc2)[C@H]2CCC[C@@H]12	3%
O=C(NCc1ccco1)C1CC(=O)N(c2n[nH]c3ccccc23)C1 (configuration not stated)	-3%
Cc1ccc(-c2cc(C(=O)N3CCC(c4nc(CCOCC5CC5)no4)C3)[nH]n2)cc1 (configuration not stated)	-20%
COc1ccc(Cn2ccc3nc(C)c(C(=O)N4CCN(c5ccccc5)CC4)cc3c2=O)cc1	14%
O=C(NCC1CCN(Cc2cccc(Cl)c2)CC1)c1cc2ccc3cccnc3c2[nH]1	7.9µM*
O=C(c1ccccc1F)N1CCC2(CC1)CC(Cc1ccccc1)=NO2	-3%
COc1cccc(CNC(=O)c2cc3c(=O)[nH]c(C)cn3n2)c1	i
COc1ccc(NC(=O)c2ccc3c(c2)OCCN(C2CCC2)C3)c(F)c1	i
Cc1ccccc1CN1CCc2nc(C(=O)Nc3ccccc3)oc2CC1	-15%[44.1 µM]
O=C(NCc1ccc2c(c1)OCO2)c1ccc2c(c1)N(Cc1c(F)cccc1Cl)C(=O)c1ccccc1S2	7.1µM*
Cc1cccc(C(=O)N2[C@@H]3CC[C@H]2CC(NC(=O)c2ccncc2)C3)c1 (some centres not stated)	i
COc1cc(NC(=O)Cn2c(N3CCc4ccccc4C3)nc(C)cc2=O)cc(OC)c1OC	-23%
COc1ccc(-c2nc3c(c(SCC(=O)Nc4cc(C)cc(C)c4)n2)Cc2c(CO)cnc(C)c2O3)cc1	49%
COCC(=O)N1CC(F)(F)C[C@H]1c1nc(-c2cccnc2)no1	10%
Cc1nc(-c2cnccn2)n(CC(=O)Nc2ccc(F)c(Cl)c2)c(=O)c1C	-28%
CCOc1ccccc1CN1CCCN(Cc2ccncc2)C(c2ccccc2)CC(=O)NCC1 (configuration not stated)	1.3µM*
SMILES	Pf Dd2 growth
Nc1c(C(=O)NCc2ccc(Cl)cc2Cl)nnn1Cc1ccc(Br)cc1	i
CCCN(CCC)CCNC(=O)CN1C(=O)COc2ccc(S(=O)(=O)N3CCC(C)CC3)cc21	4.5µM*
C=CCN(C)C(=O)C[C@@H]1c2nc(NC(=O)c3ccco3)sc2C[C@@H]2[C@](C)(CO)[C@H](O)CC[C@]21C	i
COc1ccc(CCNC(=O)CCn2c(=O)c3ccccc3n(CC(=O)Nc3cc(Cl)ccc3C)c2=O)cc1OC	i
COc1ccc(-c2cc(-c3cn[nH]c3)c3cncn3c2)cn1	-17%[44.1 µM]
COc1ccc(-c2cc(C[C@H]3CNCC[C@H]3CC(=O)NCc3ccc(OC)c(OC)c3)no2)cc1	i
O=C(CC1COCCN1)N(Cc1cccnc1)Cc1cccnc1 (configuration not stated)	4%
Cc1ccc(C(=O)N2CCCC(c3nn(-c4ccccc4)c(=O)[nH]3)C2)cc1 (configuration not stated)	i
O=C(NC[C@H]1O[C@H](Cc2cc(-c3ccccc3)on2)CC[C@@H]1O)c1ccncc1	-10%[44.1 µM]
CCOC(=O)c1ccc(NC(=O)c2oc(=O)c3ccccc3c2-c2ccccc2)cc1	24%
Cc1cccc(NC(=O)CSc2nnc(C)c(=O)[nH]2)c1	49%
